The supplement of paper PMC11732987, “Enantioselective OTUD7B fragment discovery through chemoproteomics screening and high-throughput optimisation” (Communications Chemistry, 2025)

Experiments:
Assay in all cases: log2 ratio of Biotin-Ahx-Ub-VS probe labelling (fragment/DMSO); higher = less target engagement (more negative = stronger competition), active = hit call of the paper (q ≤ 0.05, log2 ratio ≤ -1)
Conditions in all cases: compound concentration: 200 uM; treatment time: 3 h
USP19 = target: T1, USP19 (UniProt O94966)
T1 sequence (whole entry): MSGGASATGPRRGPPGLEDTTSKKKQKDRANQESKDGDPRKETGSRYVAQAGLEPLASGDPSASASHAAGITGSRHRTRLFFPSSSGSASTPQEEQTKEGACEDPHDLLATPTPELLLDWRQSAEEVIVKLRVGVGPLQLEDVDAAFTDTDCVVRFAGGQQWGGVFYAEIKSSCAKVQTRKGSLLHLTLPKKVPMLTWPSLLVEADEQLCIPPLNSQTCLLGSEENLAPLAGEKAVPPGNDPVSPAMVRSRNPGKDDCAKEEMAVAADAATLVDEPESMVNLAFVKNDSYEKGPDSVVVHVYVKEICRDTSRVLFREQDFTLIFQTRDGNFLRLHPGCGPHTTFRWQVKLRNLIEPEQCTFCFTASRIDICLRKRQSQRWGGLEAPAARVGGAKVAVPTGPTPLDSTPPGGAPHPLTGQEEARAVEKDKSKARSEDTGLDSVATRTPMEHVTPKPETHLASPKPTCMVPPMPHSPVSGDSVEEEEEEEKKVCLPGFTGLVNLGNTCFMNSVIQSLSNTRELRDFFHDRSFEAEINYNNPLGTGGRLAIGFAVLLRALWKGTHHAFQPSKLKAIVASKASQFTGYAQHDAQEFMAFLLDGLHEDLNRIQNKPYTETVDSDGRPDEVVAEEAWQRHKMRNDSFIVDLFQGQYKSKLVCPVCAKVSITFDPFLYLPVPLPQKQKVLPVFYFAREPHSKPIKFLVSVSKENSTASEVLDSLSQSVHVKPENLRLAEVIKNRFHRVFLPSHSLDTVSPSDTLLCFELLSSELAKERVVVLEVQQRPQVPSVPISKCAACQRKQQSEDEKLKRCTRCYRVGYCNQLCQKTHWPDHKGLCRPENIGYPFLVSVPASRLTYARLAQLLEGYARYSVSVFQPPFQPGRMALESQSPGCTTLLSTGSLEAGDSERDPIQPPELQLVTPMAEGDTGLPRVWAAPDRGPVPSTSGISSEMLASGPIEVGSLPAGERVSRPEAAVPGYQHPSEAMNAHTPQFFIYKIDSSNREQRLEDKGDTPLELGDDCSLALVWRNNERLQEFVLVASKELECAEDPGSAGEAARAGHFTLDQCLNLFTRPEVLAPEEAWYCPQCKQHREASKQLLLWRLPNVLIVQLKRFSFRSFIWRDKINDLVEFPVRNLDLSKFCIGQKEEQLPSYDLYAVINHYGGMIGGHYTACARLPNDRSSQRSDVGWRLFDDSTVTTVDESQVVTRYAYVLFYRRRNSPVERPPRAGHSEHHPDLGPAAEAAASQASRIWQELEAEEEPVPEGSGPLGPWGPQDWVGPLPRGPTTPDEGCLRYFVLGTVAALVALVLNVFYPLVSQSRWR
Outline: (§1)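 Using Biotin-Ahx-Ub-VS at 0.5 µM final for 1 h, DUBs were labelled in HEK293T lysate (495 µg per sample) that had first been treated in triplicate with fragment at 200 µM or vehicle for 3 h. NeutrAvidin enrichment, LysC and trypsin digestion and diaPASEF LC-MS/MS followed. Spectronaut label-free quantities were global-median-normalised. Values are average log2 fragment/vehicle ratios by unpaired t-test, using proteins with ≥2 unique peptides.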

USP22 = target: T2, USP22 (UniProt Q9UPT9)
T2 sequence (whole entry): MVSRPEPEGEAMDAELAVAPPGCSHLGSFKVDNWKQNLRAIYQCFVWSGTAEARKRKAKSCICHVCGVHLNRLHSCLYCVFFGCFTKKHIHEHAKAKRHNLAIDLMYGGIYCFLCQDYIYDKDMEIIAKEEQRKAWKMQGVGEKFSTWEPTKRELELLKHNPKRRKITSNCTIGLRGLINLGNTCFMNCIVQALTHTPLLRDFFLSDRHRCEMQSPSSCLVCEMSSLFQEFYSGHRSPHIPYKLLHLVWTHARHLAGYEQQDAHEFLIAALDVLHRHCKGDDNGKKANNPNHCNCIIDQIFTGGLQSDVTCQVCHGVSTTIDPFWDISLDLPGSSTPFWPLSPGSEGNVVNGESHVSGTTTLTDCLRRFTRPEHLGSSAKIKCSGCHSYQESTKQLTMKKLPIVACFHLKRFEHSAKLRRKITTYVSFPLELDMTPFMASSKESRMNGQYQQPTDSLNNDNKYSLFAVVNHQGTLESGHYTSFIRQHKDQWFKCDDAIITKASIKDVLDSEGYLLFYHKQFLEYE
Outline: as §1

USP24 = USP24 (UniProt Q9UPU5)
USP24, sequence (Q9UPU5 whole entry): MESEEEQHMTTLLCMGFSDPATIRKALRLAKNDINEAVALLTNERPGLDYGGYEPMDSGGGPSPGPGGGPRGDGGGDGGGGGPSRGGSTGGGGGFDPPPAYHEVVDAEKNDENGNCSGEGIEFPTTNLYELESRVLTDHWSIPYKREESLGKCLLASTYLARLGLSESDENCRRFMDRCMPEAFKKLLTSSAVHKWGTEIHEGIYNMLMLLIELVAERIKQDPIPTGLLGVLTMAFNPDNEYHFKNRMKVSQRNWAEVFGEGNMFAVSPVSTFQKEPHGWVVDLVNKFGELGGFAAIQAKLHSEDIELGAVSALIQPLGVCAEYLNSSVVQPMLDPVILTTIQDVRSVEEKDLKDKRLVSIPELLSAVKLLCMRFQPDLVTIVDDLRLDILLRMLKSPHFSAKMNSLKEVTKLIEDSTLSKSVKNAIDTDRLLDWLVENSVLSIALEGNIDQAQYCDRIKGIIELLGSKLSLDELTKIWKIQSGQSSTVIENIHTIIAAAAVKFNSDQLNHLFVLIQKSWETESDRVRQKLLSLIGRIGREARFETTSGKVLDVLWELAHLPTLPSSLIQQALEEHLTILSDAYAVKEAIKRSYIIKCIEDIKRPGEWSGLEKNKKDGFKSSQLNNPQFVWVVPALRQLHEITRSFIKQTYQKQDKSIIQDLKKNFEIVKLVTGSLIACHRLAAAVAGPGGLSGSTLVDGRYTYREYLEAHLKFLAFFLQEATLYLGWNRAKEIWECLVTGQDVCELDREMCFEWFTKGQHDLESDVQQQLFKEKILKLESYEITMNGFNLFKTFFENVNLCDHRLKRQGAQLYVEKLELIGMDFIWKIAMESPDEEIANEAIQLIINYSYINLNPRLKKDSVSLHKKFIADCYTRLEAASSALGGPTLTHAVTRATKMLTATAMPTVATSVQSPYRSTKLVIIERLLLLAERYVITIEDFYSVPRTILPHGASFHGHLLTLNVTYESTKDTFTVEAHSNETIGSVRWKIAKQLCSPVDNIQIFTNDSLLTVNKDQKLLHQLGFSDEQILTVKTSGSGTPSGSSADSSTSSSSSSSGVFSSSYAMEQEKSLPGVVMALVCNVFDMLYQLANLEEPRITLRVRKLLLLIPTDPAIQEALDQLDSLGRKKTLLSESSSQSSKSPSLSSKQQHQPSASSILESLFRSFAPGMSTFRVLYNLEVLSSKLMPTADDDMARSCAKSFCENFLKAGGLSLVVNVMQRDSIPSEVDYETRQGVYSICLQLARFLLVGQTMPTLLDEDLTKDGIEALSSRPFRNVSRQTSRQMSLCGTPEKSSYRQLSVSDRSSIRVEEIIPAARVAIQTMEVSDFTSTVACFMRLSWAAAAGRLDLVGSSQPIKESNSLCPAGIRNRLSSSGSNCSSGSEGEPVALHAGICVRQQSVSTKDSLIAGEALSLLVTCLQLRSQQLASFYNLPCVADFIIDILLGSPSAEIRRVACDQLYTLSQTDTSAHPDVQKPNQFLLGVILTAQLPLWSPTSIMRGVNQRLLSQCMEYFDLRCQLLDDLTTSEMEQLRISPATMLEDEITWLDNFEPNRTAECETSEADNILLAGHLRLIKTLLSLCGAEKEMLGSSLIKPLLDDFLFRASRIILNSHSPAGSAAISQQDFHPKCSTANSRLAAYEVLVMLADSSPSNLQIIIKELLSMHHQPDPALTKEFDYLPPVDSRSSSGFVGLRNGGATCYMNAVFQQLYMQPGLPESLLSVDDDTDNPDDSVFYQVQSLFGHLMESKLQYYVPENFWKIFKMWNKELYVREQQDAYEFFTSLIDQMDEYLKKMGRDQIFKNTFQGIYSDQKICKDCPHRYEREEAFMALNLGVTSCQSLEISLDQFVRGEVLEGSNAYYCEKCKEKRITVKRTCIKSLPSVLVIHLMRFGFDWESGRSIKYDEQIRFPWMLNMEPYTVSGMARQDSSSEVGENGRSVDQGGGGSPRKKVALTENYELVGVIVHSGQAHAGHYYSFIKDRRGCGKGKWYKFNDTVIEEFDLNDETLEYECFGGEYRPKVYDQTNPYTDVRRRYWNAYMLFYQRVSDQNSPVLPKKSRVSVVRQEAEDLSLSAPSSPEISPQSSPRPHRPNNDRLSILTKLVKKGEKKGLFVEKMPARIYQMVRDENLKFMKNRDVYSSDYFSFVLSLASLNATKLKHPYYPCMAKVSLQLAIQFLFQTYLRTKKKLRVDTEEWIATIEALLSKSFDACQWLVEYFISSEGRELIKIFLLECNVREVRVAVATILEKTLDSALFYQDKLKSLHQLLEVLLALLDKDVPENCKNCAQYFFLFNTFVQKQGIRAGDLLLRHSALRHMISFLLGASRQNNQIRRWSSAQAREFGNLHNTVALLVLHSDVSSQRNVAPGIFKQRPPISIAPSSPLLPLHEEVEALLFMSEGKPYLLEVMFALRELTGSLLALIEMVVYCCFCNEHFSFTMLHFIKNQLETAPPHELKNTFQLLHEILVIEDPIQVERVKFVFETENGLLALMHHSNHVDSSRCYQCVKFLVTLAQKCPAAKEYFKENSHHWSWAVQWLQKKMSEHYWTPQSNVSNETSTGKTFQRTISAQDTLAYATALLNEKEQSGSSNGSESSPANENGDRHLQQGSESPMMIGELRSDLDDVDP
Outline: as §1

USP25 = target: T3, USP25 (UniProt Q9UHP3)
T3 sequence (whole entry): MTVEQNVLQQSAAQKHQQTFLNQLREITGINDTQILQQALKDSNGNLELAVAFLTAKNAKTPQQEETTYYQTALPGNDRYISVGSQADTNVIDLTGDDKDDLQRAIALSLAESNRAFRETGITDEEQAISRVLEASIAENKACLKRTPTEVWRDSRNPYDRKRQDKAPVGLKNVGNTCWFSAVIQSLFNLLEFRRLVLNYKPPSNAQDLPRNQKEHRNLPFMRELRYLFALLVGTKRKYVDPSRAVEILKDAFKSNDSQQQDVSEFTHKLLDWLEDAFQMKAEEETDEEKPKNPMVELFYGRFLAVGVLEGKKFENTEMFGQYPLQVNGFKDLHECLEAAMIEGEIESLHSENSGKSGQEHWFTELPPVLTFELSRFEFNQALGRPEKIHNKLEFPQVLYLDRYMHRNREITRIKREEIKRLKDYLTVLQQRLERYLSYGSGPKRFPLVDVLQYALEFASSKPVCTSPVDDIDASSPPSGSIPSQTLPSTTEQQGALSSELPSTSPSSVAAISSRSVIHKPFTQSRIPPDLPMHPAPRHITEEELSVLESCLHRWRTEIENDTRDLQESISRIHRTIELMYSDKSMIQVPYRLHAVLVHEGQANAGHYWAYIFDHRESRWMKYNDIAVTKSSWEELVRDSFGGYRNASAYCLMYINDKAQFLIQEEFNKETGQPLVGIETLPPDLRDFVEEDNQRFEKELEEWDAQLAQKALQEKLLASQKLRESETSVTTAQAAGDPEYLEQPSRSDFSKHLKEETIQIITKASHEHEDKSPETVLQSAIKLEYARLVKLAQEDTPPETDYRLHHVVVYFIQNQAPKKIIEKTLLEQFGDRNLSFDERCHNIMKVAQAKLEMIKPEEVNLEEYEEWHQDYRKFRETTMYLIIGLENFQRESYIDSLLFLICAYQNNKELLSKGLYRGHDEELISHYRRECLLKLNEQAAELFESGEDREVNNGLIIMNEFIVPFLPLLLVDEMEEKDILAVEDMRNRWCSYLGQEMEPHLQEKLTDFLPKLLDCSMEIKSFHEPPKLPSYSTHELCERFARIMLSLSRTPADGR
Outline: as §1

USP28 = target: T4, USP28 (UniProt Q96RU2)
T4 sequence (whole entry): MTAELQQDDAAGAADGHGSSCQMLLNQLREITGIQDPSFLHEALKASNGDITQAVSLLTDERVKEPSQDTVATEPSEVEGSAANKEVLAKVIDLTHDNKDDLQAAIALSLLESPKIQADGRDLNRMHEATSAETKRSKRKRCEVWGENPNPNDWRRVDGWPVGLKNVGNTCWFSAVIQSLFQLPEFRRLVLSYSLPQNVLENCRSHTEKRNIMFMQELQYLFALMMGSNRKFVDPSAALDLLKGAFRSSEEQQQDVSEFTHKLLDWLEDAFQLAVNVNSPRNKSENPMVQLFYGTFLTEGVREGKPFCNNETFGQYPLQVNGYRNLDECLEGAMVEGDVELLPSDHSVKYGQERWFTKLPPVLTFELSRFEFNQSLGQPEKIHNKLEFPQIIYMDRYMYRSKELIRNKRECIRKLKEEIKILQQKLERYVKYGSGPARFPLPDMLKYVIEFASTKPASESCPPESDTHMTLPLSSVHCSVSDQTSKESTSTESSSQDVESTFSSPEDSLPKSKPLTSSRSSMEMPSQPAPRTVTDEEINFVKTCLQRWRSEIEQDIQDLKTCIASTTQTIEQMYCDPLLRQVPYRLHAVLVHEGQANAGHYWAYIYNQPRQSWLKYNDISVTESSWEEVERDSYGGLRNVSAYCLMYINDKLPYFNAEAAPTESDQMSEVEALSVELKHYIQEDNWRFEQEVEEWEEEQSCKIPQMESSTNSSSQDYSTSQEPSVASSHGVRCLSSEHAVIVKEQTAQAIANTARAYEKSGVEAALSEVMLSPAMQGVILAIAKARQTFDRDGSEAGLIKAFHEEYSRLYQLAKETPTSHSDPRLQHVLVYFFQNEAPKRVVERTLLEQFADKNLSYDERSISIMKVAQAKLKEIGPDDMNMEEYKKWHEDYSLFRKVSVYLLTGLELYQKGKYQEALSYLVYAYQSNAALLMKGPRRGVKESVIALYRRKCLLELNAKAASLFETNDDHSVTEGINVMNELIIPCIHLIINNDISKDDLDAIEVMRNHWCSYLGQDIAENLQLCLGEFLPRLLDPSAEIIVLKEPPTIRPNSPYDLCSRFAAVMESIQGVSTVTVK
Outline: as §1

Measured: log2 ratio of Biotin-Ahx-Ub-VS probe labelling

O=C(O)C1Cc2ccccc2CN1C(=O)CCl (stereo not given)
inactive: USP19 -0.32 | USP22 0.112 | USP24 -0.348 | USP25 -0.37 | USP28 -0.576
